Most compounds without a hit are left out; they make up all but 6.8% or so of the library.
T cruzi growth-1: inhibitors of T. cruzi proliferation; T. cruzi beta-gal in NIH3T3, GalScreen luminescence, 90 h; inhibition, % at 8.34 µM; 77,000 compounds, 5.9% hits;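 active = mean inhibition above about 93%, with at least 55% of replicates each passing it, limit read from the data, passing the limit was not always enough; inconclusive = only one of those two conditions holds; inactive = neither condition holds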
Pf Dd2 inh: inhibitors of Plasmodium falciparum Dd2 growth | P. falciparum Dd2 growth, SYBR Green, 72 h; active compounds read low | activity change, % at 10 µM | 94,000 compounds, 2.3% hits | AID 1159554; in the data active = activity change below about -80%; inconclusive = no clear call, values can overlap the other calls
C diff HTS: inhibitors of Clostridium difficile growth | 86,000 compounds, 0.25% hits | Clostridium difficile clinical isolate growth, OD600, 24 h; active compounds read low | AID 1259249 | growth activity, negative = inhibition, % at 16 µg/mL (by protocol);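 active = mean growth activity at or below -80% and every replicate also at or below -80%; inconclusive = mean at or below -80% but some replicate above -80%; inactive = mean growth activity above -80%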;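 note: 0% = DMSO wells and -100% = levofloxacin 16 µg/mL wells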
T cruzi growth-2: Trypanosoma cruzi proliferation inhibition | shares compounds with T cruzi growth-1 | T. cruzi beta-gal in NIH3T3, GalScreen luminescence, 90 h | inhibition, % at 8.35 µM | 5,600 compounds, 72% hits | AID 651739;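 active = mean replicate inhibition above about 95% and at least 55% of replicates individually reaching it, limit read from the data; inconclusive = only one of the two criteria is met; inactive = neither criterion is met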
T cruzi growth-3: inhibitors of T. cruzi proliferation; shares compounds with T cruzi growth-1; T. cruzi beta-gal in NIH3T3, GalScreen luminescence, 90 h; inhibition, % at 2.09 µM; 5,600 compounds, 21% hits; AID 651740;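 active = mean inhibition above about 95%, with at least 55% of replicates also reaching it, limit read from the data; inconclusive = meets just one of the two conditions; inactive = meets neither condition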;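 note: plate controls were neutral control median for no effect and positive control median for full effect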
3T3 cytotox: cytotoxicity in mouse NIH/3T3 fibroblasts; shares compounds with T cruzi growth-1; NIH/3T3 viability, CellTiter-Glo ATP luminescence, 90 h; cytotoxicity (signal decrease), % at 8.35 µM; 5,600 compounds, 14% hits; AID 651742;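 active = mean signal decrease across replicates above about 35% based on untreated-well scatter, with enough replicates individually passing, limit read from the data; inconclusive = no rule stated though some were filed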;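 note: 0% = median of neutral control wells and 100% = median of positive control wells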
NIH3T3 tox 2: kills mouse NIH/3T3 fibroblasts; AID 651744; shares compounds with T cruzi growth-1; 5,600 compounds, 56% hits; NIH/3T3 viability, CellTiter-Glo ATP luminescence, 90 h; inhibition, % at 24.9 µM;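 active = mean loss of cell viability signal at or above a set limit, and enough replicates individually reaching it; inconclusive = meets only the mean limit or only the replicate share; inactive = meets neither condition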;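 note: 0% = median of neutral control wells and 100% = median of positive control wells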
* marks the source's active call; other numbers are inactive results; ? = inconclusive; . = no result given; ! = a repeat was not active.

SMILES | T cruzi growth-1 | Pf Dd2 inh | C diff HTS | T cruzi growth-2 | T cruzi growth-3 | 3T3 cytotox | NIH3T3 tox 2
O=C(NCCCN1CCOCC1)[C@H]1N[C@H]2c3ccc(C4=CCCCC4)c(=O)n3C[C@H]2[C@@H]1CO | ? | 6.8 | -2.1 | -18.9 | -15.0 | -9.3 | 0.3
C[C@@H]1CN([C@@H](C)CO)S(=O)(=O)c2ccc(C#CC3CC3)cc2O[C@H]1CN(C)C(=O)c1cccc(F)c1 | . | 14.7 | 25.5 | . | . | . | .
COc1ccc(NC(=O)Nc2ccc3c(c2)C(=O)N([C@@H](C)CO)C[C@H](C)[C@H](CN(C)S(=O)(=O)c2ccc(C)cc2)OCCCC[C@H](C)O3)cc1 | 103.6* | -74.2 | . | 111.3* | 68.0 | -8.7 | -7.3
C[C@@H]1CN([C@@H](C)CO)C(=O)Cc2cc(NC(=O)NC3CCCCC3)ccc2O[C@@H]1CN(C)Cc1ccc(C(=O)O)cc1 | 2.2 | 11.9 | -0.6 | . | . | . | .
CCCC#Cc1ccc2c(c1)O[C@@H](CN(C)S(=O)(=O)c1cccc(F)c1)[C@H](C)CN([C@H](C)CO)S2(=O)=O | 123.4* | -22.2 | 4.0 | 106.2* | 84.1 | 50.8* | 96.4*
C[C@@H]1CN([C@@H](C)CO)C(=O)c2cc(N(C)C)ccc2O[C@@H]1CN(C)C(=O)NC1CCCCC1 | -5.2 | 5.5 | -4.6 | . | . | . | .
O=C(c1ccc(F)cc1)N1CCCCN2[C@@H](CO)[C@@H](c3ccc(-c4ccccc4)cc3)[C@@H]2C1 | 66.4 | -23.8 | 33.6 | . | . | . | .
N#C[C@@H]1[C@@H](c2ccc(-c3ccc(F)cc3)cc2)[C@@H](CO)N1S(=O)(=O)Cc1ccccc1 | 99.2* | -31.3 | 3.3 | 97.4* | 93.9 | 13.4 | 102.2*
Cc1noc(C)c1NC(=O)Nc1ccc2c(c1)C(=O)N([C@@H](C)CO)C[C@@H](C)[C@@H](CN(C)C(=O)Nc1ccc(C(F)(F)F)cc1)O2 | 70.8 | 16.9 | -10.0 | . | . | . | .
Cc1ccccc1-c1ccc([C@@H]2[C@H](CO)N3CCCCN(S(=O)(=O)Cc4ccccc4)C[C@@H]23)cc1 | 32.7 | -71.7 | -42.4 | . | . | . | .
CCCN(C)C[C@@H]1OCCCC[C@H](C)Oc2ccc(NC(=O)Nc3ccc(F)cc3)cc2C(=O)N([C@@H](C)CO)C[C@@H]1C | 95.3* | -63.2 | 12.3 | 99.2* | 82.6 | 10.2 | 15.5
C[C@H](CO)N1C[C@H](C)[C@H](CN(C)Cc2ccc(C(F)(F)F)cc2)OCCCC[C@H](C)Oc2ccc(NS(=O)(=O)c3cccs3)cc2C1=O | . | -37.8 | 53.7 | . | . | . | .
C/C=C/c1ccc2c(c1)O[C@@H](CN(C)S(=O)(=O)c1ccccc1)[C@@H](C)CN([C@@H](C)CO)S2(=O)=O | 65.4 | -35.7 | 11.3 | . | . | . | .
Cc1cccc(S(=O)(=O)N2CCCCN3[C@H](C2)[C@H](c2ccc(C#CC(C)C)cc2)[C@@H]3CO)c1 | 91.9 | -48.1 | -4.1 | . | . | . | .
CCC(=O)N1[C@H](CO)[C@H](c2ccccc2)C12CN(C(=O)NC1CCCC1)C2 | . | -4.6 | -2.5 | . | . | . | .
CCC(=O)N(C)C[C@@H]1Oc2cc(-c3ccccc3C)ccc2S(=O)(=O)N([C@@H](C)CO)C[C@@H]1C | -2.9 | -9.1 | -5.4 | . | . | . | .
C[C@@H]1CN([C@H](C)CO)C(=O)c2cc(C3=CCCC3)cnc2O[C@H]1CN(C)Cc1cccc(F)c1 | 60.7 | -45.7 | 0.3 | . | . | . | .
COCC#Cc1ccc2c(c1)O[C@@H](CN(C)S(=O)(=O)c1cccc(F)c1)[C@@H](C)CN([C@@H](C)CO)S2(=O)=O | 56.0 | -73.0 | 1.9 | . | . | . | .
C[C@H](CO)N1C[C@H](C)[C@@H](CN(C)S(=O)(=O)c2ccc(Cl)cc2)OCCCC[C@H](C)Oc2ccc(NC(=O)Nc3ccc4c(c3)OCO4)cc2C1=O | 106.4* | -64.1 | 4.0 | 113.6* | 104.0* | 2.3 | -2.8
C[C@H](NC(=O)[C@@H]1N[C@@H]2c3ccc(C4=CCCC4)c(=O)n3C[C@@H]2[C@H]1CO)c1ccccc1 | 96.7* | . | -1.8 | 40.1 | -37.3 | 1.1 | -10.1
O=C(Nc1ccccc1)N1CCCCN2[C@H](CO)[C@H](c3ccc(-c4ccccc4)cc3)[C@H]2C1 | 103.1* | -35.2 | 20.3 | 101.1* | 63.7 | 55.6* | 104.0*
COc1ccc(NC(=O)N(C)C[C@@H]2OCCCC[C@H](C)Oc3ccc(NS(=O)(=O)c4cn(C)cn4)cc3C(=O)N([C@H](C)CO)C[C@H]2C)cc1 | -15.3 | -2.0 | -4.9 | . | . | . | .
